In the first assay the target is FAN1. Put plainly: pooled miR-30 sensor sort-seq; sequence = guide strand. To be noted: shRNA.
The sequence TTGGTCATCTTAATCCAGCTTA came in with a sensor-assay potency score (higher = more potent) of 0.33.

Sequence TTTCACATCTTGCACAGCCATT came in with a sensor-assay potency score (higher = more potent) of -1.51.

TTACATATAACTTCTGACCAGT: the sensor-assay potency score (higher = more potent) turned out to be 0.259.

Turning to TTGAACTTTTTACAGCTCGGAG, the sensor-assay potency score (higher = more potent) is -1.04.

Turning to TTCTTTGATACACTCTTGCTTT, the sensor-assay potency score (higher = more potent) is -0.307.

For TAACTAGGAAACTCCATTCGGC, the sensor-assay potency score (higher = more potent) is -0.0842.

In turn, ATAACTTCTGACCAGTAGCTGA displayed a sensor-assay potency score (higher = more potent) of -0.771.

TTTTTGAGAACTGTTCTCCAAA: the sensor-assay potency score (higher = more potent) is -0.862.

The sequence TTGACCAACAGGACTGTTGAAA returned a sensor-assay potency score (higher = more potent) of -0.462.

Consider TAAGCAACTGTCATCCTGCAGA, for which the sensor-assay potency score (higher = more potent) was 0.0838.

For TAACATGATCGCATTATCTGAG, the sensor-assay potency score (higher = more potent) was found to be 0.286.

A further assay has as its target FANCF. The description is as above. The following applies: shRNA.
TTTGGGTTCTCTCTATAGCCAT: the sensor-assay potency score (higher = more potent) is -1.05.

The sequence TCTCTTGGAGTGTCTCCTCATC yielded a sensor-assay potency score (higher = more potent) of -1.11.

With TACTTCAAAATCTCCATCCTGC, the sensor-assay potency score (higher = more potent) was 0.811.

As to TCTATAGCCATTGAAGCGCAGC, the sensor-assay potency score (higher = more potent) is -1.1.

Take TAGAACTTTATCTTTCAGAGGT: the sensor-assay potency score (higher = more potent) was determined as 0.316.

In the case of TTTCTGAAGGTCATAGTGCAAA, the sensor-assay potency score (higher = more potent) is -1.33.

Sequence AAACCTATTGTGCAACTCCTCC came in with a sensor-assay potency score (higher = more potent) of -0.726.

Consider TTCAAAATCTCCATCCTGCGCT, for which the sensor-assay potency score (higher = more potent) was found to be 0.034.

ATGTGCACCGCAGACCGCCGGC showed a sensor-assay potency score (higher = more potent) of -1.25.

For the sequence AAGAGGTCTGTCCAGATGCTAA, the sensor-assay potency score (higher = more potent) was -1.55.

Turning to TTGGGACTCAGTTCCAACCCAA, the sensor-assay potency score (higher = more potent) was -0.182.

ATAGACAGGAGACAGCGCTGGG registered a sensor-assay potency score (higher = more potent) of -0.33.

TAGACAGGAGACAGCGCTGGGT came in with a sensor-assay potency score (higher = more potent) of -0.533.

TGGAAGTTCGCTAATCCCGGAA registered a sensor-assay potency score (higher = more potent) of -0.728.

Regarding TTGAAACCTATTGTGCAACTCC, the sensor-assay potency score (higher = more potent) was determined as 0.168.

TTATCTTTCAGAGGTGGAGGGG: the sensor-assay potency score (higher = more potent) was -0.733.

Take TTAGAACTTTATCTTTCAGAGG: the sensor-assay potency score (higher = more potent) is -1.12.

TTGGGTTCTCTCTATAGCCATT: the sensor-assay potency score (higher = more potent) is -1.39.

The sequence TATCTTTCAGAGGTGGAGGGGC registered a sensor-assay potency score (higher = more potent) of -0.0769.

The values above are taken from the OligoGym collection.
Also: reference of the scale not given here.
